{"source": "PubChem BioAssay (NCI)", "note": "This is part of a sample that, as a whole, favours compounds with a hit. Of some 79,000 tested, about 15% had one in any assay. Calls of active or inactive are those of the source. Rule as the data show it: active = growth inhibition above about 70%; inactive = the rest.", "data": [{"assay": "NCI Yeast Anticancer Drug Screen. Data for the rad50 strain (AID 155);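 also: 0% = growth of vehicle-only cultures of the same strain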", "settings": "S. cerevisiae rad50 strain growth inhibition, active compounds read high; at 50.0 µM unless noted", "outline": "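Inhibition values express reduced yeast growth in compound-treated cultures relative to vehicle-treated controls.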", "values": [{"compound": "CCCOC(=O)c1ccc([N+](=O)[O-])cc1", "growth inhibition": "16.4% (inactive)"}, {"compound": "O=C1OC2C(O)C(CO)OC2n2c1cc(=O)[nH]c2=O", "note": "(stereo not given)", "growth inhibition": "2.55% (inactive)"}, {"compound": "CNCCc1cn(C2OC(CO)C(O)C(O)C2O)cn1", "note": "(stereo not given)", "growth inhibition": "-7.15% (inactive)"}, {"compound": "NC(=O)C1CC1", "growth inhibition": "-9.4% (inactive)"}, {"compound": "NC(=O)c1ccc(-c2csc(=S)[nH]2)s1", "growth inhibition": "-1.9% (inactive)"}, {"compound": "OCCNc1ncnc2c1ncn2C1OC(CO)C(O)C1O", "note": "(stereo not given)", "growth inhibition": "6.3% (inactive)"}, {"compound": "CC1SCc2nc3ccccc3n21", "note": "(stereo not given)", "growth inhibition": "2.25% (inactive)"}, {"compound": "CNC(=O)C1C(=O)NC(=O)C1=C1CCCC1", "note": "(stereo not given)", "growth inhibition": "11.2% (inactive)"}, {"compound": "O=C1OCCOCCOCCOCCOCCOC(=O)c2cccc1n2", "growth inhibition": "18.1% (inactive)"}, {"compound": "O=S=Nc1c(Cl)cc(Cl)cc1Cl", "growth inhibition": "1.1% (inactive)"}, {"compound": "ClCc1ccccc1C(c1ccccc1)c1ccccc1", "growth inhibition": "-0.8% (inactive)"}, {"compound": "CC(C)(C)NC(=O)CCCl", "growth inhibition": "16.4% (inactive)"}, {"compound": "O=C(c1ccccc1)c1ccc2c(Cl)ccc3c2c1CC3", "growth inhibition": "-2.8% (inactive)"}, {"compound": "COC(=O)c1cc(C)n(C)c(=O)c1CN", "growth inhibition": "-6.4% (inactive)"}, {"compound": "CN(C)C(=O)NN1CCCCCC1", "growth inhibition": "7.25% (inactive)"}, {"compound": "COC(=O)N/N=C(/CCC(=O)Nc1ccc(C)c(C)c1)CC(=O)C(C)(C)C", "growth inhibition": "-10.8% (inactive)"}, {"compound": "CCCCCCCSCC(=O)OCC", "growth inhibition": "-12.6% (inactive)"}, {"compound": "CO[C@H]1C[C@H](n2cc(C)c(=O)[nH]c2=O)O[C@@H]1CO", "growth inhibition": "-6.55% (inactive)"}, {"compound": "Cc1cc(Cl)ccc1NC(=O)C1C(=O)N(c2ccc(Cl)cc2C)C(=O)/C1=N\\N", "note": "(stereo not given)", "growth inhibition": "0.65% (inactive)"}, {"compound": "C=CCc1cc2c(C)cc(=O)oc2c(C)c1OC(C)=O", "growth inhibition": "-4.1% (inactive)"}]}]}
